# Results published in PubChem BioAssay.
# Calls of active or inactive are those of the source.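 The calls were made as follows, unless noted: active = visually confirmed hit in the image check and inhibition above 20%; inconclusive = visually confirmed hit but inhibition not above 20%; inactive = no visual hit in the image check.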
# Legend:
# [1] = inhibitors of TNFa-induced NFkB p65 translocation, primary screen, imaging, HUVEC, MLSMR starter and 10KST1 sets (AID 438;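 active = inhibition above 20% together with a positive visual image hit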;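 also: compound added about 3h40 before a 20 min TNFalpha stimulation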;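 as to inhibition: signal is the nuclear over cytoplasmic p65 intensity ratio per well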); conditions: HUVEC TNFa-induced p65 nuclear translocation; cell count: measured here: nuclei count (cytotoxicity indicator), at 2.08 µM; inhibition: at 2 µM, stronger effect = higher value, 0% TNFa-plus-vehicle, 100% no-TNFa wells
# [2] = inhibitors of mutant huntingtin aggregation, primary screen, imaging, exon1htt(103Q)mCFP cells, high-content imaging (AID 483;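 active = visual image review flags a hit and inhibition of aggregation exceeds 20%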;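 also: compound exposure lasted 3 days before fixation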;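 as to nuclei count: percent of the per-plate median nuclei count of sample wells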); conditions: exon1htt(103Q)mCFP cell line, aggregate imaging, at 2 µM; inhibition of aggregation: stronger effect = higher value; nuclei count: measured here: cell count, toxicity
# [3] = inhibitors of E-selectin induction by TNFa, primary screen, imaging, HUVEC, immunofluorescence, MLSMR starter and 10KST1 sets (AID 487); conditions: HUVEC TNFalpha-induced E-selectin immunofluorescence imaging, at 2 µM; inhibition: stronger effect = higher value; nuclei count: measured here: cell number, toxicity;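 as to inhibition: signal is fraction of cell area covered by stained E-selectin grains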;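 as to nuclei count: 100% = median nuclei count of all wells on the same plate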
# [4] = target: Voltage-gated potassium channel subunit beta-2 (Rattus norvegicus) (UniProt P62483); experiment: KvBeta enzyme negative modulators, primary screen, biochemical, NADPH fluorescence (AID 622;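 active = fluorescence slope higher than the sample average by over 3 SD, cut at about -0.22 in these data, passing the limit was not always enough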;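 also: slope of raw intensity against log time taken from 70 to 1610 s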); conditions: recombinant KvBeta, 4-cyanobenzaldehyde reduction, at 10 µM, stronger effect = higher value
# Sequence of Voltage-gated potassium channel subunit beta-2 (Rattus norvegicus) (P62483 whole entry, looked up): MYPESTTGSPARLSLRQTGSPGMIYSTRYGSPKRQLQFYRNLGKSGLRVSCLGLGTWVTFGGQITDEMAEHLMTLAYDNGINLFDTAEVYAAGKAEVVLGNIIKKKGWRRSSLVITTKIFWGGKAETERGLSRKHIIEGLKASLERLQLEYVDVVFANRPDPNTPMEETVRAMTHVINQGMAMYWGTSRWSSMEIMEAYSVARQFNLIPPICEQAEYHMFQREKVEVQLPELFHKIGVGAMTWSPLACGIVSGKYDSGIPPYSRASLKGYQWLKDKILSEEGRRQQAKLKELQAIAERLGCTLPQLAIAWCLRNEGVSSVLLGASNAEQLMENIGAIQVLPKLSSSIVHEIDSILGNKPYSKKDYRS
# [5] = target: Voltage-gated potassium channel subunit beta-2 (Rattus norvegicus) (UniProt P62483); experiment: KvBeta positive modulators, primary screen, biochemical, NADPH fluorescence (AID 623;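 active = NADPH fluorescence slope more negative than the mean of all samples by about 3 SD, 99.7% confidence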;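 also: fluorescence intensity change per second fitted from 20 to 320 s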); conditions: Recombinant KvBeta, NADPH fluorescence decrease slope, 10 min; at 10 µM; stronger effect = lower value
# [6] = target: Alpha-2C adrenergic receptor (Homo sapiens) (UniProt P18825); experiment: modulators of alpha2C/GIRK thallium flux, primary screen, cell-based, HEK293 alpha2C/GIRK1/2 (AID 624;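 active = fluorescence slope after compound addition differing from the mean of all screened samples at 99.7% confidence, in either direction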;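 also: slope of fluorescence ratio to pre-addition baseline per second over 15 to 24 s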); conditions: thallium flux BTC fluorescence, at 10 µM, actives lie on both sides
# Sequence of Alpha-2C adrenergic receptor (Homo sapiens) (P18825 whole entry, looked up): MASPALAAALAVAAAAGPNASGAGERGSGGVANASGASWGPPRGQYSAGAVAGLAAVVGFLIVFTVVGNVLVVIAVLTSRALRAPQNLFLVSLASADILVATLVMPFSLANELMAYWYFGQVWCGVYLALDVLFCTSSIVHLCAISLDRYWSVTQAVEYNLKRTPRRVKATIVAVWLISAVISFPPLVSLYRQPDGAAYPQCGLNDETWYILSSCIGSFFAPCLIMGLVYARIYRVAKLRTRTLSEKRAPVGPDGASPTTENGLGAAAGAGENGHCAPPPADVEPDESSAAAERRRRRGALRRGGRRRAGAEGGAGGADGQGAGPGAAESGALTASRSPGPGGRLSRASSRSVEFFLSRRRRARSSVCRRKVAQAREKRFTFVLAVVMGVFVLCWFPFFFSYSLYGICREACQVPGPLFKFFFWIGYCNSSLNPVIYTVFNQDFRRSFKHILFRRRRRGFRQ
# [7] = inhibitors of Sendai virus-induced IRF3 signaling, primary screen, TLR/RLR signaling modifier project, cell-based, Sendai virus stimulus, luciferase, 10K MLSCN set (AID 602276;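 active = inhibition at or above 50% at 10 µM; inactive = inhibition below 50%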;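 also: firefly luciferase from ISG56 promoter only with Renilla not read in this screen; 0% = Sendai virus plus DMSO and 100% = medium plus DMSO without virus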); conditions: HEK293 RL24 IRF3 luciferase reporter, at 10 µM, stronger effect = higher value
# [8] = inhibitors of poly I:C-induced TLR3 signaling, primary screen, cell-based, poly I:C stimulus, luciferase, 10K MLSCN set (AID 602277;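 active = inhibition of the reporter signal at or above 50%; inactive = inhibition below 50%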); conditions: HEK293-TLR3 RL24 IRF3 luciferase reporter, at 10 µM, stronger effect = higher value
Structure (SMILES),cell count [1],inhibition [1],inhibition of aggregation [2],nuclei count [2],inhibition [3],nuclei count [3],fluorescence slope [4],NADPH fluorescence slope [5],slope [6],inhibition [7],inhibition [8]
Cc1ccccc1CSc1nnc(C)c(=O)[nH]1,600,1.1% (inactive),-41.3% (inactive),105%,-37.9% (inactive),133%,-0.581 (inactive),1.6e-05 (inactive),0.00756 (inactive),12.3% (inactive),13.6% (inactive)
CCOc1cc(C(=O)N2CCN=C2SC)cc(OCC)c1OCC,227,-4.9% (inactive),-39.5% (inactive),109%,-24.8% (inactive),108%,-0.595 (inactive),4.6e-06 (inactive),0.00661 (inactive),15.5% (inactive),24.3% (inactive)
COc1ccc(-c2nc(C(N)=O)c3[nH]c(=O)n(-c4cccc(Cl)c4)c3n2)cc1OC,743,-1% (inactive),7.2% (inactive),100%,-63.8% (inactive),114%,-0.521 (inactive),-3e-05 (inactive),0.00698 (inactive),3.83% (inactive),6.23% (inactive)
Cn1c(Cc2ccccc2)nnc1SCC(=O)c1ccc(Br)s1,180,0.4% (inactive),16.7% (inactive),94.8%,-8.9% (inactive),98.1%,-0.596 (inactive),-1.4e-05 (inactive),0.00563 (inactive),6.15% (inactive),10.8% (inactive)
CCOC(=O)c1ccc(NS(=O)(=O)c2ccc3c(c2)oc(=O)n3C)cc1,467,1.3% (inactive),25.3% (inactive),72.9%,10.3% (inactive),107%,-0.602 (inactive),-1.1e-05 (inactive),0.00688 (inactive),-7.08% (inactive),14% (inactive)
O=S(=O)(c1cccc2nsnc12)N1CCN(c2ncccn2)CC1,573,-15.2% (inactive),5.1% (inactive),99.7%,-93.3% (inactive),120%,-0.408 (inactive),-4.2e-05 (inactive),0.00508 (inactive),12.7% (inactive),31.3% (inactive)
O=S(=O)(NC1CCCC1)c1ccc(S(=O)(=O)N2CCc3ccccc32)cc1,395,0% (inactive),8.6% (inactive),102%,-13.9% (inactive),97.5%,-0.589 (inactive),-1.9e-05 (inactive),0.00513 (inactive),5.42% (inactive),-11.7% (inactive)
Cc1ccc2c(CNCc3ccco3)cc(=O)oc2c1,712,7.3% (inactive),21.5% (inactive),87.6%,-10.2% (inactive),96.6%,-0.519 (inactive),-1.9e-05 (inactive),0.00495 (inactive),-18.6% (inactive),-70.4% (inactive)
CC(NC(=O)c1cn(C)c2ccc(S(=O)(=O)N3CCCC3)cc2c1=O)c1ccc2c(c1)OCCO2 (stereo not drawn),766,0% (inactive),5.6% (inactive),98.3%,3.8% (inactive),103%,-0.483 (inactive),-0.000101 (inactive),0.00703 (inactive),-4.57% (inactive),17% (inactive)
CCOC(=O)c1ccccc1NC(=O)c1ccc2c(=O)n3c(nc2c1)CCCCC3,472,15.6% (inactive),9.6% (inactive),114%,-28.3% (inactive),81.5%,-0.399 (inactive),-1.5e-05 (inactive),0.00636 (inactive),2.48% (inactive),32.9% (inactive)
CC1CCN(c2nc3c(c(=O)[nH]c(=O)n3C)n2CCSc2ncccn2)CC1,548,0.8% (inactive),-8.6% (inactive),83.9%,-15.9% (inactive),118%,-0.43 (inactive),-8.7e-05 (inactive),0.00584 (inactive),8.83% (inactive),24.8% (inactive)
CS(=O)(=O)c1ccc2nc(NC(=O)C3C4C=CC(C4)C3C(=O)O)sc2c1 (stereo not drawn),475,12.5% (inactive),0.5% (inactive),96.1%,-113% (inactive),115%,-0.41 (inactive),1e-05 (inactive),0.00376 (inactive),1.15% (inactive),6.4% (inactive)
COC(=O)c1ccc(-c2nn(C)c(=O)c3ccccc23)cc1,493,-5.5% (inactive),-11.1% (inactive),76.7%,-13.3% (inactive),97.9%,-0.55 (inactive),-3e-05 (inactive),0.00686 (inactive),8.98% (inactive),29.2% (inactive)
Cc1ccc2c(C)nc(Nc3nc(CSc4nnnn4-c4ccccc4)cc(=O)[nH]3)nc2c1,352,-3.8% (inactive),-22.3% (inactive),100%,-54.7% (inactive),101%,-0.6 (inactive),-3.4e-05 (inactive),0.00691 (inactive),8.72% (inactive),-4.56% (inactive)
CCOc1ccc(N(CC(=O)NCc2cccc(OC)c2)S(=O)(=O)c2c(C)noc2C)cc1,362,-3.2% (inactive),18.9% (inactive),95%,-114% (inactive),104%,-0.415 (inactive),1.6e-05 (inactive),0.00505 (inactive),-5.75% (inactive),-5.65% (inactive)
COc1ccccc1N1CC(C(=O)Nc2cccc(C(=O)O)c2)CC1=O (stereo not drawn),495,-16.1% (inactive),10.1% (inactive),76.3%,-32.1% (inactive),127%,-0.547 (inactive),2.1e-05 (inactive),0.00458 (inactive),-5.85% (inactive),-4.45% (inactive)
Cc1ccc2nc(NC(=O)C3CCCN(S(=O)(=O)c4cccc5nonc45)C3)sc2c1 (stereo not drawn),266,-13.5% (inactive),9.4% (inactive),91%,-3.1% (inactive),70.9%,-0.304 (inactive),2.8e-06 (inactive),0.00386 (inactive),14.7% (inactive),-5.96% (inactive)
CC(C)(C)c1cc(CCC(=O)N2CCNCC2)c(C(C)(C)C)cc1O,557,-31.3% (inactive),18.7% (inactive),102%,-57% (inactive),101%,-0.411 (inactive),-9e-05 (inactive),0.00515 (inactive),13.9% (inactive),27.5% (inactive)
O=C(O)c1cc2nc(-c3ccc(F)cc3)cc(C(F)(F)F)n2n1,435,4.9% (inactive),-0.7% (inactive),97.9%,26.5% (inactive),110%,-0.385 (inactive),-4.1e-05 (inactive),0.00272 (inactive),0.989% (inactive),19.6% (inactive)
CCN(CCCNC(=O)C1CCN(S(=O)(=O)c2cccc3nonc23)CC1)Cc1ccccc1,297,16.9% (inactive),14.3% (inactive),92.7%,-72.5% (inactive),110%,-0.43 (inactive),-4.9e-05 (inactive),0.00388 (inactive),13.3% (inactive),29.8% (inactive)
O=C(NCCCCNC(=O)c1cccnc1)c1cccnc1,514,10.1% (inactive),8.2% (inactive),99.6%,-31.4% (inactive),116%,-0.64 (inactive),3.6e-05 (inactive),0.00666 (inactive),13.9% (inactive),26.9% (inactive)
CCC(C)NC(=O)c1cc(CC(C)C)on1 (stereo not drawn),880,3.5% (inactive),21.8% (inactive),80.5%,-78.2% (inactive),127%,-0.61 (inactive),-1.9e-05 (inactive),0.00602 (inactive),-59.4% (inactive),-111% (inactive)
Cc1ccc(NC(=O)CN2CC(C)SC2=NC2CCCCC2)cc1 (stereo not drawn),519,10.1% (inactive),-7.2% (inactive),109%,-38.8% (inactive),112%,-0.514 (inactive),-4.1e-05 (inactive),0.00585 (inactive),17.3% (inactive),13.9% (inactive)
CCOC(=O)C1CCCN(C(=O)c2sc3nc(-c4ccccc4)cn3c2C)C1 (stereo not drawn),631,13.2% (inactive),5.7% (inactive),103%,67.6% (active),76.5%,-0.544 (inactive),1.7e-05 (inactive),0.00524 (inactive),-20.7% (inactive),-120% (inactive)
Cc1cc(N2CCC3(CC2)OCCO3)n2nc(C)c(-c3ccc(Cl)cc3)c2n1,495,-19.7% (inactive),-48.2% (inactive),61.2%,-11.4% (inactive),94.7%,-0.544 (inactive),7.5e-07 (inactive),0.00741 (inactive),12.3% (inactive),12.1% (inactive)
O=C(CCn1c(=O)oc2ccccc21)NCc1ccco1,686,-5.9% (inactive),-10% (inactive),104%,-32.5% (inactive),127%,-0.598 (inactive),-5.1e-05 (inactive),0.00749 (inactive),-5.54% (inactive),6.8% (inactive)
COc1ccc2c(c1)C(C)=CC(C)(C)N2C(=O)C(C)N1C(=O)c2ccccc2C1=O (stereo not drawn),637,4.5% (inactive),7.1% (inactive),108%,21.2% (inactive),118%,-0.612 (inactive),-1.8e-05 (inactive),0.00489 (inactive),5.4% (inactive),5.89% (inactive)
COc1ccc(NC(=O)C2CCCN2S(=O)(=O)c2cccc3cccnc23)c(OC)c1 (stereo not drawn),645,-8.6% (inactive),2.8% (inactive),77.7%,-59.6% (inactive),103%,-0.626 (inactive),2.3e-06 (inactive),0.00652 (inactive),1.34% (inactive),38.4% (inactive)
